In all, about 33,000 sequences were measured (“E-score (-0.5 to 0.5)”: median about -0.054, highest 2% from about 0.39 on). The entries come from a sample that favours the highest values as a whole.
molecular target: Ylr278c (UniProt Q05854); test: PBM E-score (8-mer binding enrichment) (E-score (-0.5 to 0.5)); higher = stronger / more preferred TF binding; conditions: protein concentration: 200 nM; construct: GST-DNA-binding domain
Experimental: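 Universal 'all 10-mer' protein binding microarrays (Agilent AMADID 015681) probed with GST-tagged S. cerevisiae TFs (full-length or DBD) made by in vitro transcription/translation (PURExpress), about 100-200 nM. Bound TF was detected with fluorescent anti-GST. Each ungapped 8-mer (which stands for itself and its reverse complement) is scored by the PBM enrichment score (E-score), a modified Wilcoxon-Mann-Whitney statistic from -0.5 to +0.5, computed with the Universal PBM Analysis Suite. Scale: above 0.35 generally sequence-specific binding.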

Sequence of UniProt Q05854 (Q05854 whole entry, the tested form may be a part): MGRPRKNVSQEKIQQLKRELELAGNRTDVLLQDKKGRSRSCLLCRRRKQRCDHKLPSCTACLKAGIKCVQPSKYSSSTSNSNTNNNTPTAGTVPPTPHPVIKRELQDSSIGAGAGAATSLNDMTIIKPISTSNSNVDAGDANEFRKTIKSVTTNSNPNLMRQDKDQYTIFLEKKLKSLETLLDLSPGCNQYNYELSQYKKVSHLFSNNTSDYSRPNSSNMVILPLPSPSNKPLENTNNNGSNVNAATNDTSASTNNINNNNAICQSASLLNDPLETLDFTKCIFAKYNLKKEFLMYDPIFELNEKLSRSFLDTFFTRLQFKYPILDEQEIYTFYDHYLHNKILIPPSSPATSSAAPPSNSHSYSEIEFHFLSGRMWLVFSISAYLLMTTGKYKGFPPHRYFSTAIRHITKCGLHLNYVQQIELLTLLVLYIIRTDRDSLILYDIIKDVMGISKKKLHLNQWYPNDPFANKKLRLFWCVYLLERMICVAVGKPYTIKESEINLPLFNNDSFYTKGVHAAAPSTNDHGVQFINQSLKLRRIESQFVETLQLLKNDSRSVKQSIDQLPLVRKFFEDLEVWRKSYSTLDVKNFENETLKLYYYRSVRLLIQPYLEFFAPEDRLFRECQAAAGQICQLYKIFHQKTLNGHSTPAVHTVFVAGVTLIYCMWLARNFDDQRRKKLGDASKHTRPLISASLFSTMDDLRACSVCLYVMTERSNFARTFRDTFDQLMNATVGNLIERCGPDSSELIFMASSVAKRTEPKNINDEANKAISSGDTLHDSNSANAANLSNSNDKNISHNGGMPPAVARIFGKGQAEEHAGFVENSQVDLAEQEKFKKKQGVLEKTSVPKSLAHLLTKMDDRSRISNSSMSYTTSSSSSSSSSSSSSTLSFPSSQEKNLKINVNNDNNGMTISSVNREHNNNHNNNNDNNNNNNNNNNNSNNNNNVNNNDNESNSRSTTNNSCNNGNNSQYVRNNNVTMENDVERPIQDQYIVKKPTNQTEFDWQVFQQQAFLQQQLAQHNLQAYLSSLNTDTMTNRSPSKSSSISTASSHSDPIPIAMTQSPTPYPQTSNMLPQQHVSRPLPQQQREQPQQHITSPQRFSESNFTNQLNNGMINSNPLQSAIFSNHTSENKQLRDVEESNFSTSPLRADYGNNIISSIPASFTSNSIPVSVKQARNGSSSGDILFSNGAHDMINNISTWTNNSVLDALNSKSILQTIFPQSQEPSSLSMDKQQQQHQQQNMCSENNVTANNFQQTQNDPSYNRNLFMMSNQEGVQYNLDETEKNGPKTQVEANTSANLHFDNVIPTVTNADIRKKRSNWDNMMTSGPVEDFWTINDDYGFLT

Row | Sequence | PBM E-score
1 | GCCGGAGC | 0.452
2 | CTAAACAC | -0.033
3 | AACGGAGC | 0.309
4 | CTCAGTCA | -0.282
5 | ATTTCGGG | 0.235
6 | CTACGGAG | 0.398
7 | TCAGCACA | -0.175
8 | ACACCGTA | 0.102
9 | AAGACAGC | -0.0488
10 | CAGTTCCG | 0.348
11 | ACTCTCCG | 0.405
12 | ATGGGTTG | -0.114
13 | CGGGGGAA | 0.255
14 | CGACCGAA | 0.148
15 | ATTCCCCC | 0.162
16 | CGAAAGCG | -0.00844
17 | TACCCGCA | 0.157
18 | AGGAGGAA | -0.165
19 | CGGAATTC | 0.464
20 | CACGGACG | 0.22
21 | CCAACAAA | -0.142
22 | CGGGCTGC | 0.118
23 | CCCCGACC | 0.28
24 | GTGGCCCA | -0.196
25 | AGGAAGTC | -0.156

Row | Sequence | PBM E-score
26 | CACCTAAG | -0.134
27 | CCTTTCGC | 0.0666
28 | CCTAGCTA | -0.246
29 | ATACGGAT | 0.256
30 | ATCAAGAC | -0.00757
31 | ACTGCATC | -0.142
32 | CCCGGGAG | 0.294
33 | ACTCGGAT | 0.251
34 | ACGACGGA | 0.301
35 | CAGACTGG | -0.271
36 | AGCCGGTG | 0.246
37 | ATTTTCCG | 0.421
38 | ACCCGGAG | 0.46
39 | AGGACGTC | 0.0253
40 | CTGCCGGA | 0.355
41 | ACATTGGG | -0.122
42 | GAACCGTA | -0.0428
43 | ATTCGGCC | 0.284
44 | CCGGAGTC | 0.451
45 | ACCGCGGC | 0.305
46 | GCTTCGGA | 0.367
47 | GAGTTCAC | 0.0107
48 | CGCCGGGC | 0.378
49 | AAAGATTG | -0.146
50 | AAAAGCCG | 0.388

Row | Sequence | PBM E-score
51 | CGCAACAC | 0.111
52 | GCGGAAAA | 0.379
53 | ACCGGAGT | 0.481
54 | GCCTTTAC | -0.0652
55 | GCCCGAAC | 0.215
56 | GACCGAAC | 0.122
57 | GTCTTACA | -0.252
58 | CACCGGGC | 0.304
59 | AACGGATA | 0.292
60 | CGACGGAA | 0.339
61 | ATCCCGCC | 0.297
62 | ATCCGACA | 0.382
63 | CAACAAAG | -0.189
64 | ATGTCCTG | -0.0169
65 | ACCGGATC | 0.354
66 | CACGGATA | 0.196
67 | AATCCGCT | 0.269
68 | GACTCCGA | 0.467
69 | GGTCTTAC | -0.0198
70 | AATATCGG | 0.395
71 | ATCGGATA | 0.393
72 | CCCGGACA | 0.405
73 | ATATTTTC | 0.0689
74 | ACGGAACG | 0.271
75 | CCGGATTC | 0.405

Row | Sequence | PBM E-score
76 | AAACCCGG | 0.428
77 | ATTTTCCA | 0.0304
78 | AGTGGTGG | -0.158
79 | CTTCGGAA | 0.419
80 | CCCCTCAG | -0.124
81 | CTCGGACC | 0.365
82 | CCCTCCGG | 0.388
83 | AGCTCACC | -0.00625
84 | GCGTGAGA | -0.0361
85 | ACGCAGGA | -0.166
86 | AAGAAAGA | -0.0469
87 | ATTTCCGG | 0.475
88 | ACCCGGAA | 0.394
89 | CGCGGAAC | 0.368
90 | ATGCTGGC | -0.147
91 | AGCTCCGC | 0.436
92 | CGGGGATC | 0.408
93 | AGGAATCA | -0.0846
94 | AGGCTCCA | -0.133
95 | TCGATGAA | -0.11
96 | CGAAAGTA | 0.00237
97 | GTTCCGCA | 0.289
98 | AGCCGGTA | 0.352
99 | GCGGTGTA | 0.132
100 | CCGCGCGC | 0.28

Row | Sequence | PBM E-score
101 | ACTGCCCT | -0.112
102 | CTGCGGGC | 0.276
103 | CGCCCAAC | 0.0317
104 | GTGTCGCA | 0.00208
105 | TAGGTAAA | -0.0912
106 | CCGAGGAG | 0.183
107 | ACGGACTA | 0.315
108 | CTCCGACC | 0.458
109 | ATTTCATC | 0.166
110 | ACTGAGAG | -0.25
111 | AACCGGAA | 0.391
112 | CGGACTTC | 0.473
113 | TCACCGGA | 0.394
114 | GGGAGTGA | 0.0441
115 | AGGACTTC | -0.0413
116 | ATTCTCCA | -0.052
117 | CTAGTTCC | 0.0969
118 | CGACCTAG | 0.02
119 | AGTGCGGA | 0.394
120 | GGAGACTA | 0.0463
121 | ACCCCGGC | 0.355
122 | GCTATAGA | -0.234
123 | TATGTTCA | -0.0845
124 | CCGGTATC | 0.32
125 | ACTACAAA | -0.0603

Row | Sequence | PBM E-score
126 | CACTCGGA | 0.329
127 | CCGGGAGC | 0.228
128 | CGACTATA | -0.0135
129 | AAAGCGAT | 0.0361
130 | AAATCCGC | 0.401
131 | GCGGCGGA | 0.453
132 | AACATAGC | -0.0617
133 | CCGCGCCG | 0.4
134 | GATTATGA | -0.0204
135 | GGTCCGGA | 0.446
136 | ATAGTGTA | -0.188
137 | AACTATCC | 0.0243
138 | TGTCCAAA | -0.0727
139 | TAACCGCA | 0.0534
140 | CAGTGTTC | -0.0124
141 | AGTCTCCG | 0.434
142 | ATCTGTGC | -0.167
143 | CAGTAGCG | 0.0152
144 | AGAAGTCA | -0.0826
145 | CGGACTCA | 0.384
146 | GTCAGATA | -0.151
147 | CTGCAGCA | -0.151
148 | TAAGAGTA | -0.0846
149 | CAATCCGA | 0.251
150 | CCTCGGAC | 0.374

Row | Sequence | PBM E-score
151 | GCCGCCGA | 0.338
152 | ACTGTGGC | -0.32
153 | AACCTCAT | -0.143
154 | CAGGGCCG | 0.181
155 | CGGATCCC | 0.402
156 | CTGAGCAG | -0.238
157 | ATAGTCCG | 0.413
158 | GGGAGACC | -0.0886
159 | CTCCGTTA | 0.347
160 | CTCCGGTA | 0.47
161 | AATAAGAC | -0.228
162 | ATAGGACA | -0.311
163 | ACAGACCA | -0.0751
164 | CTTTGCCC | -0.139
165 | TCTAAAGA | -0.115
166 | AGCTTAAG | -0.229
167 | CGACCGGC | 0.248
168 | GGGATCCC | 0.325
169 | ACACTCCC | 0.00682
170 | AGGTCCGA | 0.404
171 | GCCGGGCA | 0.304
172 | CATCCCCG | 0.396
173 | GGAACGGA | 0.398
174 | ATCCGCCA | 0.196
175 | TATCGGAA | 0.413

Row | Sequence | PBM E-score
176 | CCTGATCG | -0.0211
177 | GACTGCGA | 0.0431
178 | CACGTCAA | -0.202
179 | AGTCCGCC | 0.424
180 | CCTCCAAG | -0.202
181 | CGGCCCCC | 0.173
182 | TATGTAAA | 0.0517
183 | GAGCACGC | -0.106
184 | CTCAAAGA | -0.2
185 | AATTCAAT | -0.026
186 | CCTCCCGA | 0.0701
187 | AGCTCCAC | -0.0221
188 | AGGAATAG | 0.102
189 | ATAGTCTA | -0.141
190 | CTCCGGTC | 0.455
191 | ACTCCCAT | -0.16
192 | CCCCGGGA | 0.378
193 | GAAACTGC | 0.176
194 | GACAGGTA | -0.0451
195 | AACGGACA | 0.321
196 | GGTCCGAC | 0.39
197 | CGAACTCG | 0.0307
198 | TGGTTCAA | -0.118
199 | CGTCCGCA | 0.246
200 | GCGGAGAC | 0.4

Row | Sequence | PBM E-score
201 | CATTCTCC | 0.191
202 | CATCTAAC | -0.0951
203 | AAGTTCCT | -0.0671
204 | CAGTGGCA | -0.225
205 | CCCGGTAG | 0.252
206 | ATCGCGTC | -0.0429
207 | GGGGAGAC | 0.0986
208 | ACGGATTA | 0.205
209 | CCCGGAGC | 0.452
210 | CACGGAAA | 0.328
211 | CATGAAGG | -0.145
212 | CCAGCCTC | -0.302
213 | AGAGCTGC | -0.0659
214 | AATACCGT | 0.211
215 | GTAGGAGA | -0.0599
216 | CCGGAGGA | 0.465
217 | TAGTCCCA | -0.284
218 | AGGCCCCT | -0.194
219 | ATCTGTGG | -0.141
220 | TCGGATAA | 0.403
221 | ATGCTAGC | 0.00697

— the supplement of paper PMC3334620
